This passage reports max response, Potency and outcome results from PubChem BioAssay (Tox21).

The structures appear in SMILES notation. Values joined by “and” are separate entries in the source; they are usually repeats but may differ in a detail not shown here. Equal values may be shown once. Records with an inconclusive call do not appear. Some compounds were tested as several samples or in several runs, with calls that do not always agree. Active and inactive are the calls of the source. The call rests on the fitted dose curve; in most records, active means well fitted curve in the direction sought with a large enough effect in the repeat runs; inconclusive means weak or mixed curves; inactive means no such curve, though single readings can be large; an effect the other way counts as inactive or inconclusive.

Assay [1] in a line: qHTS RealTime-Glo MT Cell Viability Assay in HEK293 cells - 40 hour (AID 1224874). Further: nearly all actives have a fitted effect of over 50% in size. Particulars: RealTime-Glo luminescence; max response: stronger effect = lower value. The procedure, abridged:
(§1)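 Kinetic, non-lysing viability readout. Seed HEK293 (600/well) with reagent, incubate 5 h at 37 C/5% CO2, pin 23 nL compound in DMSO, incubate at 37 C, read luminescence at 0, 8, 16, 24, 32, 40 h.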
For orientation: In qHTS, concentration-response curves come from the screen itself.

Assay [2] is described as follows: A CellTox Green Cytotoxicity Assay to monitor cytotoxicity in HEK293 cells - 24 hour (AID 1224875). Further: series mostly up to about 77 µM; nearly all actives have a fitted effect of over 45% in size. A digest of the protocol: (§2)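 Real-time, in one plate: 600 HEK293 cells/well with dead-cell DNA dye, pinned compound after 5 h, 37 C incubation over 40 h; viable cells give no appreciable fluorescence.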
The nature of assay [3]: qHTS RealTime-Glo MT Cell Viability Assay in HepG2 cells - 32 hour (AID 1224877). Further: nearly all actives have a fitted effect of over 55% in size. A digest of the protocol: (§3)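 Compound treatment began 5 h after plating HepG2 cells (600/well) with NanoLuc luciferase and prosubstrate. Plates stayed at 37 C for 40 h; luminescence was captured at six time points, 0 h through 40 h.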
The nature of assay [4]: A CellTox Green Cytotoxicity Assay to monitor cytotoxicity in HepG2 cells - 24 hour (AID 1224878). Further: nearly all actives have a fitted effect of over 45% in size. A digest of the protocol:
(§4)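 Cytotoxicity was tracked as dead-cell DNA fluorescence in HepG2 cells treated with test compounds at 37 C; each time-point value comes from one kinetic series spanning 0, 8, 16, 24, 32 and 40 h.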

A short description of assay [5]: A CellTox Green Cytotoxicity Assay to monitor cytotoxicity in HepG2 cells - 40 hour (AID 1224879). Further: nearly all actives have a fitted effect of over 40% in size. A digest of the protocol:
as §4

Assay [6] is described as follows: qHTS RealTime-Glo MT Cell Viability Assay in HEK293 cells - 0 hour (AID 1224880). Further: top concentration of the series differs between compounds; nearly all actives have a fitted effect of over 45% in size. A digest of the protocol: as §1
Assay [7] in a line: A CellTox Green Cytotoxicity Assay to monitor cytotoxicity in HEK293 cells - 32 hour (AID 1224881). Further: nearly all actives have a fitted effect of over 40% in size. A digest of the protocol:
as §2

Assay [8] can be described thus: A CellTox Green Cytotoxicity Assay to monitor cytotoxicity in HepG2 cells - 0 hour (AID 1224882). Further: nearly all actives have a fitted effect of over 35% in size. A digest of the protocol: as §4
Assay [9] is described as follows: A CellTox Green Cytotoxicity Assay to monitor cytotoxicity in HepG2 cells - 32 hour (AID 1224883). Further: nearly all actives have a fitted effect of over 50% in size. The procedure, abridged:
as §4

Assay [10] in a line: A CellTox Green Cytotoxicity Assay to monitor cytotoxicity in HEK293 cells - 8 hour (AID 1224884). Further: nearly all actives have a fitted effect of over 35% in size. The procedure, abridged:
as §2

Assay [11] is described as follows: qHTS RealTime-Glo MT Cell Viability Assay in HepG2 cells - 16 hour (AID 1224885). Further: nearly all actives have a fitted effect of over 50% in size. A digest of the protocol:
as §3

Assay [12] in a line: qHTS RealTime-Glo MT Cell Viability Assay in HEK293 cells - 24 hour (AID 1224886). Further: top concentration of the series differs between compounds; nearly all actives have a fitted effect of over 50% in size. The procedure, abridged:
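Quantitative high-throughput screen of the Tox21 10K library in HEK293: cells and RealTime-Glo reagents plated together, compound added at 5 h, luminescence monitored through 40 h at 37 C.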

The nature of assay [13]: qHTS RealTime-Glo MT Cell Viability Assay in HEK293 cells - 8 hour (AID 1224887). A digest of the protocol: as §1
Assay [14] is described as follows: A CellTox Green Cytotoxicity Assay to monitor cytotoxicity in HEK293 cells - 16 hour (AID 1224888). Further: nearly all actives have a fitted effect of over 35% in size. The procedure, abridged:
as §2

Assay [15] in a line: qHTS RealTime-Glo MT Cell Viability Assay in HepG2 cells - 0 hour (AID 1224889). Further: nearly all actives have a fitted effect of over 50% in size. The procedure, abridged: as §3
Assay [16] is described as follows: A CellTox Green Cytotoxicity Assay to monitor cytotoxicity in HepG2 cells - 8 hour (AID 1224890). Further: nearly all actives have a fitted effect of over 45% in size. The procedure, abridged: as §4
Assay [17] is described as follows: qHTS assay to identify small molecule antagonists of the estrogen receptor alpha (ER-alpha) signaling pathway using the BG1 cell line in the presence of 0.1 nM 17-beta-estradiol - cell viability counter screen (AID 1259241). Further: nearly all actives have a fitted effect of over 40% in size. The procedure, abridged:
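The cell line endogenously expresses full-length ER-alpha and carries four EREs driving luciferase. Cells are cultured 5 days hormone-free, treated 22 hr with compounds and 0.1 nM estradiol, then viability is read by fluorescence.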

Assay [18] can be described thus: qHTS assay to identify small molecule antagonists of the androgen receptor (AR) signaling pathway using the MDA cell line in the presence of 0.5 nM R1881 - cell viability counter screen (AID 1259242). Further: nearly all actives have a fitted effect of over 45% in size. The procedure, abridged: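 Cells seeded at 3,000/well and allowed 5 hr at 37C, 0% CO2 before compound transfer and R1881 (0.5 nM final) addition; 16 hr later, live-cell protease fluorescence indicated cytotoxicity.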

A short description of assay [19]: A CellTox Green Cytotoxicity Assay to monitor cytotoxicity in HepG2 cells - 16 hour (AID 1224876). Further: nearly all actives have a fitted effect of over 45% in size. A digest of the protocol:
as §4

Assay [20] concerns the target Androgen receptor (Homo sapiens) (UniProt P10275). Description: qHTS assay to identify small molecule antagonists of the androgen receptor (AR) signaling pathway using the MDA cell line in the presence of 0.5 nM R1881 (AID 1259243). Further: nearly all actives have a fitted effect of over 50% in size. Further: potency means the concentration at half of the fitted maximal effect. The procedure, abridged: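 Luminescence from an AR/GR-responsive MMTV-luciferase construct in MDA-kb2 breast carcinoma cells, read 30 min after ONE-Glo, following 16 hr co-treatment with compounds and 0.5 nM R1881.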
On the % scale 0 is the no-effect control and ±100 the full control effect.

Sequence of Androgen receptor (Homo sapiens) (P10275 whole entry, looked up): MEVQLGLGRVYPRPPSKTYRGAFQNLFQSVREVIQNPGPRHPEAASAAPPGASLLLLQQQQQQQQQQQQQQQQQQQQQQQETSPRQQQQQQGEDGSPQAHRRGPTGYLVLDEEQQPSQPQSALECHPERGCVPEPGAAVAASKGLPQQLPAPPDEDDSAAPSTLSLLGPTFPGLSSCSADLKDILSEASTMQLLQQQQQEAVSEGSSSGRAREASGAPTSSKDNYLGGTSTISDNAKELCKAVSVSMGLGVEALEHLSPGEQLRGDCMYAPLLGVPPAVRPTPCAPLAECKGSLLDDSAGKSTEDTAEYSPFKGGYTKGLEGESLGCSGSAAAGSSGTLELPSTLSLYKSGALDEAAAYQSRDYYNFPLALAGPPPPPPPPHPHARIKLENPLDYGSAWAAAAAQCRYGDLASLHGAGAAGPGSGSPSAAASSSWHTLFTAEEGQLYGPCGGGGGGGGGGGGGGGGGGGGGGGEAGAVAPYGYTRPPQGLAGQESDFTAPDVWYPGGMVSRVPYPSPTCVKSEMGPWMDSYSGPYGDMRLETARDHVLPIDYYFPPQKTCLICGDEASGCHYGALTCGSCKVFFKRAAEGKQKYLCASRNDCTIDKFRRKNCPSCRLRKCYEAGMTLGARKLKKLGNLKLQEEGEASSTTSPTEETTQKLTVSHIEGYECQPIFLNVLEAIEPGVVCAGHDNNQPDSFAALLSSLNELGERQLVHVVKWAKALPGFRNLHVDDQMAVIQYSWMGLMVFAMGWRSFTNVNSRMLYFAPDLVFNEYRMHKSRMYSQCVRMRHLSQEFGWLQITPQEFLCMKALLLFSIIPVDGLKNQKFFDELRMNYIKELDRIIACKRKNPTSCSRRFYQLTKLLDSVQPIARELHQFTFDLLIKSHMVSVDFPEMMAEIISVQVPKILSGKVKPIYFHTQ

For the compound `C[C@]12CC[C@H]3[C@@H](CC[C@@]45O[C@@H]4C(O)=C(C#N)C[C@]35C)[C@@H]1CC[C@@H]2O`, the max response in [1] was 27.1% (inactive) and 19.8% (inactive). For the same compound, the Potency result in assay [2], in assay [4], in assay [5], in assay [7], in assay [8] and in assay [9] was “inactive” throughout. The Potency result in assay [10], in [12], in assay [14], in assay [16] and in assay [17] was “inactive” throughout. The compound was classed as inactive in assay [3], in assay [6], in assay [11], in [13], in assay [15] and in [18].
Take `CC(=O)C=C(C)C`: the max response in [1] was 1.7% (inactive) and 8.25% (inactive). In addition, the Potency result in [2], in [4], in assay [5], in assay [7], in assay [8] and in assay [9] was “inactive” throughout. In addition, the Potency entry in assay [10], in assay [12], in assay [14], in assay [16] and in assay [17] was “inactive” each time. Moreover, the result in [3], in assay [6], in assay [11], in assay [13], in assay [15] and in assay [18] was inactive.
Turning to `OCCN(CCO)CCO`, the max response in assay [1] is -6.59% (inactive) and 8.79% (inactive). Further, the Potency result in assay [2], in assay [4], in assay [5], in [7], in assay [8] and in assay [9] was “inactive” in each case. The Potency entry in assay [10], in assay [12], in assay [14], in [16] and in assay [17] was “inactive” each time. Also, the outcome in [3], in [6], in [11], in assay [13], in assay [15] and in [18] was inactive.
As for `c1ccc(-c2ccccc2)cc1`, in assay [1], the max response was -0.911% (inactive) and -11.7% (inactive). Also, the Potency entry in assay [2], in assay [19], in assay [4], in assay [7], in assay [8] and in [9] was “inactive” each time. The Potency entry in [10], in assay [12], in [16], in [17] and in assay [20] was “inactive” in each case. The call in assay [3], in assay [6], in [11], in [13], in [15] and in [18] was inactive.
Turning to `NCC(O)c1ccc(O)cc1` (stereo unspecified), the max response in assay [1] is -6.22% (inactive) and 3.7% (inactive). Moreover, the Potency result in [2], in assay [19], in assay [4], in [7], in assay [8] and in assay [9] was “inactive” in each case. Further, the Potency result in assay [10], in assay [12], in assay [14], in [16] and in [17] was “inactive” throughout. Moreover, the call in [3], in assay [6], in assay [11], in assay [13], in [15] and in assay [18] was inactive.
With `COP(N)(=O)SC` (stereo unspecified), in assay [1], the max response was -1.86% (inactive) and 15.3% (inactive). In addition, the Potency entry in [2], in assay [19], in [4], in [7], in assay [8] and in [9] was “inactive” throughout. Also, the Potency result in [10], in assay [12], in assay [14], in [16] and in assay [17] was “inactive” each time. For the same compound, the call in assay [3], in [6], in [11], in assay [13], in [15] and in [18] was inactive.
Consider `Cc1ccc([N+](=O)[O-])cc1C`, for which the max response in assay [1] was -0.25% (inactive) and 2.38% (inactive). For the same compound, the Potency entry in assay [2], in assay [19], in assay [4], in assay [7], in assay [8] and in assay [9] was “inactive” in each case. The Potency entry in assay [10], in assay [12], in assay [14], in assay [16] and in [17] was “inactive” throughout. In addition, the compound was called inactive in assay [3], in assay [6], in assay [11], in assay [13], in [15] and in assay [18].
In the case of `c1ccc(OP(Oc2ccccc2)Oc2ccccc2)cc1`, the max response in assay [1] is 4.65% (inactive) and 9.76% (inactive). Besides, the Potency result in assay [2], in assay [4], in [5], in assay [7], in assay [8] and in assay [9] was “inactive” throughout. The Potency result in assay [10], in assay [12], in assay [14], in [16] and in assay [17] was “inactive” each time. The compound was classed as inactive in [3], in assay [6], in [11], in [13], in assay [15] and in [18].
In the case of `[N-]=[N+]=[N-]`, the max response in assay [1] is -10.7% (inactive) and 2.12% (inactive). Besides, the Potency result in assay [2], in assay [19], in assay [4], in [7], in [8] and in assay [9] was “inactive” throughout. Also, the Potency entry in assay [10], in assay [12], in assay [16] and in [17] was “inactive” each time. Besides, the compound was classed as inactive in assay [3], in assay [6], in assay [11], in assay [13], in assay [15] and in assay [18]. Besides, the Potency in [20] was 41.8 µM (active) and inactive.
On to `CCN(CC)c1ccccc1`, for which the max response in [1] was 8.36% (inactive) and 18.4% (inactive). The Potency result in assay [2], in [19], in assay [4], in [7], in [8] and in assay [9] was “inactive” throughout. The Potency result in [10], in [12], in assay [14], in assay [16], in [17] and in assay [20] was “inactive” in each case. For the same compound, the result in assay [3], in assay [6], in assay [11], in assay [13], in assay [15] and in assay [18] was inactive.
Consider `CCCCN(CCCC)SN(C)C(=O)Oc1cccc2c1OC(C)(C)C2`, for which the max response in assay [1] was -26.5% (inactive). Moreover, the Potency result in assay [2], in assay [19], in [4], in [5], in assay [7] and in assay [8] was “inactive” each time. The Potency result in [9], in assay [10], in [16] and in assay [17] was “inactive” throughout. Besides, the outcome in [3], in [6], in assay [11], in assay [15] and in [18] was inactive.
`C#CCN(C)[C@H](C)Cc1ccccc1`: the max response in assay [1] was 3.52% (inactive) and 3.78% (inactive). Further, the Potency result in assay [2], in [19], in assay [4], in assay [7], in [8] and in assay [9] was “inactive” each time. Also, the Potency result in [10], in [12], in [14], in [16] and in assay [17] was “inactive” each time. The result in assay [3], in [6], in [11], in assay [13], in [15] and in assay [18] was inactive.
As for `Oc1ccccc1Cl`, the max response in assay [1] was 9.22% (inactive) and 18.7% (inactive). Moreover, the Potency entry in assay [2], in [19], in assay [4], in assay [7], in assay [8] and in [9] was “inactive” throughout. The Potency entry in [10], in [12], in assay [14], in assay [16] and in assay [17] was “inactive” throughout. The result in assay [3], in [6], in assay [11], in assay [13], in assay [15] and in assay [18] was inactive.
For the compound `O=S(=O)(c1ccc(O)cc1)c1ccc(O)cc1`, the max response in [1] is -19.2% (inactive). For the same compound, the Potency entry in assay [2], in [19], in [4], in assay [7], in assay [8] and in assay [9] was “inactive” throughout. Also, the Potency entry in assay [10], in [12], in assay [14], in [16] and in [17] was “inactive” throughout. Besides, the result in [3], in assay [6], in assay [11], in assay [13], in [15] and in assay [18] was inactive.
